This passage reports outcome and AC50 results from PubChem BioAssay (EPA / NIEHS).

A short description of test [1]: CPHEA_Stoker_NIS_Cytotoxicity: Cytotoxicity Assessment for CPHEA's Radioactive Iodide Uptake (RAIU) Assay for Sodium/Iodide Symporter (NIS) Inhibition, Stoker and Laws Labs (AID 2283897).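 For AC50: active means loss of ATP signal versus DMSO meaning cytotoxicity.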 The procedure, abridged:
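hNIS-HEK293T-EPA human kidney cells were exposed for 2 hours at room temperature to test chemicals (0.001–100uM, 0.5% final DMSO) in HEPES-buffered HBSS, pH 7.4. Viability was read as ATP content by luciferase bioluminescence, loss of signal versus DMSO.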

A short description of test [2]: CEETOX_H295R_11DCORT_noMTC: CeeTox H295R High-throughput Steroidogenesis Assay for 11-Deoxycortisol (11DCORT), maximum tolerated concentration (MTC) filtered results only (AID 2283911; active = hit-call score of the fitted dose curve at least 0.9, where 1 is the maximum; inactive = score below 0.9). The conditions noted are these: actives raise or lower the signal. On the procedure: CEETOX_H295R is a cell-based, multiplexed-readout assay that uses H295R, a human adrenal gland cell line, with measurements taken at 48 hours after chemical dosing in a 96-well plate.CEETOX_H295R_11DCORT_noMTC is one of 12 assay component(s) measured or calculated from the CEETOX_H295R assay (11 hormones and 1 viability assay). It is designed to make measurements of hormone induction, a form of inducible reporter, as detected with absorbance signals by HPLC-MS-MS technology. The concentrations for these components have not been pre-filtered for the maximum tolerated concentration (MTC) based on the MTT assay (_noMTC).Data from the assay component CEETOX_H295R_11DCORT_noMTC was analyzed into 1 assay endpoint. This assay endpoint, CEETOX_H295R_11DCORT_noMTC, was analyzed with bidirectional fitting relative to DMSO as the negative control and baseline of activity. Using a type of inducible reporter, gain or loss-of-signal activity using HPLC-MS-MS was used to understand synthesis of 11-Deoxycortisol in H295R cell line at 48hr of chemical exposure, without filtering concentrations for maximum tolerated concentration (MTC). To generalize the intended target to other relatable targets, this assay endpoint is annotated to the steroid hormone intended target family, where the subfamily is glucocorticoids.
Cell culture and media preparation procedures were conducted in accordance with OECD Test No. 456 guidelines, with minor modifications. H295R cells (ATCC CRL-2128) were expanded for 5 passages and frozen in batches in liquid nitrogen. […] For steroid quantification, media samples were shipped to OpAns, LLC (Durham, NC) on dry ice, and samples were thawed to room temperature prior to liquid-liquid extraction. […] Steroid hormones were separated by HPLC, eluted using a reverse phase C18 gradient with electrospray positive ionization, followed by quantification by tandem mass spectrometry (MS/MS). Data were acquired on a MassHunter Workstation Acquisition version B03.01 (Agilent Technologies, Inc.) and processed using MassHunter Quantitative Analysis for QQQ. Accuracy was determined for each hormone analyte from 3 standards to determine upper and lower limits of quantification (ULOQ and LLOQ, respectively) using a 7-point standard curve. Precision and accuracy of the extraction and quantification methods were calculated as the percent relative standard deviation (%RSD) of the spiked standards and percent spiked standard recovered, respectively. The goal was to achieve 100% accuracy (i.e., recover all spiked-in standard at quantification with minimal loss during run time) and good precision (i.e., have %RSD <15% to ensure reproducibility). Test medium was removed following chemical exposure, and cell viability was evaluated in the same wells by MTT. […]

Test [3] in a line: CEETOX_H295R_OHPREG_noMTC: CeeTox H295R High-throughput Steroidogenesis Assay for OH-Pregnenolone (OHPREG), maximum tolerated concentration (MTC) filtered results only (AID 2283912; active = hit-call score of the fitted dose curve at least 0.9, where 1 is the maximum; inactive = score below 0.9). The conditions noted are these: actives raise or lower the signal. The procedure, abridged: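 Steroidogenesis in H295R cells (OECD 456, modified): after 48 h forskolin priming and 48 h chemical treatment, secreted 17alpha-hydroxypregnenolone is measured by HPLC-MS/MS. Activity is fitted in both directions against DMSO; concentrations are not filtered by MTT-based MTC.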

A short description of test [4]: CEETOX_H295R_OHPROG_noMTC: CeeTox H295R High-throughput Steroidogenesis Assay for OH-Progesterone (OHPROG), maximum tolerated concentration (MTC) filtered results only (AID 2283914; active = hit-call score of the fitted dose curve at least 0.9, where 1 is the maximum; inactive = score below 0.9). The conditions noted are these: actives raise or lower the signal. Summed up: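 Forskolin 10 uM, 48 h prestim → test cmpd in DMSO (0.1% final), 48 h → medium MTBE extraction → LC-MS/MS quant of 17alpha-OH-progesterone. Bidirectional fit vs DMSO; no MTT-based MTC filtering.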

Test [5] is described as follows: CEETOX_H295R_CORTISOL_noMTC: CeeTox H295R High-throughput Steroidogenesis Assay for Cortisol, maximum tolerated concentration (MTC) filtered results only (AID 2283916; active = hit-call score of the fitted dose curve at least 0.9, where 1 is the maximum; inactive = score below 0.9). The conditions noted are these: actives raise or lower the signal. Summed up:
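Cortisol secretion measured by LC-MS/MS after 48 h chemical treatment (final 0.1% DMSO) of forskolin-primed (10 uM, 48 h) H295R cells; gain or loss fitted relative to DMSO, without maximum-tolerated-concentration filtering.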

The nature of test [6]: CEETOX_H295R_CORTIC_noMTC: CeeTox H295R High-throughput Steroidogenesis Assay for Corticosterone (CORTIC), maximum tolerated concentration (MTC) filtered results only (AID 2283917; active = hit-call score of the fitted dose curve at least 0.9, where 1 is the maximum; inactive = score below 0.9). To be noted: actives raise or lower the signal. Summed up: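 Following OECD 456 with minor changes, H295R cultures received 10 uM forskolin for 48 h, then test chemical at 0.1% DMSO for 48 h. Media steroids were extracted and measured by LC-MS/MS.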

The nature of test [7]: CEETOX_H295R_DOC_noMTC: CeeTox H295R High-throughput Steroidogenesis Assay for DOC, maximum tolerated concentration (MTC) filtered results only (AID 2283918; active = hit-call score of the fitted dose curve at least 0.9, where 1 is the maximum; inactive = score below 0.9). To be noted: actives raise or lower the signal. Summed up:
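11-Deoxycorticosterone secreted by human adrenal H295R cells quantified by HPLC-MS/MS after 48 h chemical exposure (0.1% DMSO), following 48 h 10 uM forskolin prestimulation. Concentrations not filtered by MTT-derived MTC; bidirectional fitting.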

Test [8] addresses human Thyroid hormone Receptor beta (TRb), THRB (gene 7068) (UniProt P10828). Kind of test: ATG_hTRb_XSP2: Attagene TRANS-FACTORIAL Multi-Species (XSP2) HepG2 Assay for human Thyroid hormone Receptor beta (TRb) (AID 2283840).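 Note: actives raise reporter mRNA so potency reflects agonist-like gain of signal.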 Here is the method: ATG_XSP2_multi-species_TRANS is a cell-based, multiplexed assay created by modifying the existing Attagene TRANS-FACTORIAL system to include a panel of nuclear receptors from some or all the following species: human (Homo sapiens), mouse (Mus musculus), frog (Xenopus laevis), zebrafish (Danio rerio), chicken (Gallus gallus), and turtle (Chrysemys picta). The ECOTOX-FACTORIAL format uses HepG2, a human liver cell line, with measurements taken at 24 hours after chemical dosing in a 24-well plate. Xsp2 included 3 nM 6-alpha-fluorotestosterone and 1.5 nM norgestrel to stimulate the androgen receptor.ATG_hTRb_XSP2 is one of 29 assay components measured or calculated from the ATG_XSP2_multi-species_TRANS assay. It is designed to make measurements of mRNA induction, a form of inducible reporter, as detected with fluorescence intensity signals by Reverse transcription polymerase chain reaction (RT-PCR) and Capillary electrophoresis technology.The assay endpoint ATG_hTRb_XSP2 was analyzed in the positive analysis fitting direction relative to DMSO as the negative control and baseline of activity. Using a type of inducible reporter, measures of mRNA for gain-of-signal activity can be used to understand the reporter gene at the transcription factor-level as they relate to the gene TR. Furthermore, this assay endpoint can be referred to as a primary readout, because this assay has produced multiple assay endpoints where this one serves a reporter gene function. To generalize the intended target to other relatable targets, this assay endpoint is annotated to the nuclear receptor intended target family, where the subfamily is non-steroidal.
Human liver HepG2 cells are transiently transfected with multiple reporter transcription units (MRTUs) in 6-well plates using FuGene 6 reagent (Roche; 3 ml FuGene/1 mg DNA). The MRTU constructs are regulated by a cis-regulating element (promoter). […] A major difference between the CIS and TRANS system is that in CIS activities of endogenous TFs are measured, whereas the TRANS assay evaluates changes in activities of exogenous, chimeric NR-Gal4 proteins. […] At the end of 24 hour incubation, total RNA was isolated using TriZol reagent (Invitrogen). The isolated RNA is then reverse-transcribed using oligo(dT) primer and Mo-MLV reverse transcriptase (Invitrogen) with DNAse I (Ambion) treatment for 30 min. The one-tenth of the produced cDNA was amplified by PCR using Taq DNA polymerase (Invitrogen) and two reporter sequence-specific primers. The PCR products were fluorescently labeled by primer extension with 6-arboxyfluorescein (6-FAM) 5'-labeled reporter sequence-specific primer (2 min at 95 C, 20 s at 68 C and 10 min at 72 C) and these products were digested with 5U of HpaI (New England Biolabs) for 2h at 37 C. The fragments were purified using Qiaquick PCR columns (Qiagen), analyzed on an ABI 3130xL genetic analyzer (Applied Biosystems) with peak positions identified by using a set of X-rhodamine (ROX)-labeled MapMarker1000 molecular weight standards (BioVentures). The raw capillary electrophoresis data was processed using Attagraph software (Attagene).

For test [9], the target named is frog Thyroid hormone Receptor alpha (TRa), thra-a (gene 397942) (UniProt P15204). In words: ATG_frTRa_XSP2: Attagene TRANS-FACTORIAL Multi-Species (XSP2) HepG2 Assay for frog Thyroid hormone Receptor alpha (TRa) (AID 2283839).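 For AC50: AC50 reflects induction of frog TRa-driven reporter mRNA above DMSO baseline.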 The procedure, abridged:
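Transfect HepG2 with multiple reporter units (GAL4-UAS), dose chemical, incubate 24 h. Isolate RNA, reverse-transcribe, PCR-amplify reporter, label with 6-FAM by primer extension, digest with HpaI, run capillary electrophoresis; induction scored against DMSO.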

Test [10] is described as follows: CEETOX_H295R_ANDR_noMTC: CeeTox H295R High-throughput Steroidogenesis Assay for Androstenedione (ANDR), maximum tolerated concentration (MTC) filtered results only (AID 2283915; active = hit-call score of the fitted dose curve at least 0.9, where 1 is the maximum; inactive = score below 0.9). To be noted: actives raise or lower the signal. Summed up:
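H295R cells, passage 10 or below, prestimulated 48 h with 10 uM forskolin, then exposed 48 h to chemical in 0.1% DMSO. Medium androstenedione extracted with MTBE, quantified by HPLC-MS/MS; concentrations not MTC-filtered; bidirectional fit versus DMSO.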

Results filed as inconclusive are left out. Some structures have more than one record in an assay (separate samples or runs), and their calls can disagree. Calls of active or inactive are those of the source. Rule for the calls, unless noted: active = hit-call score of the fitted dose curve at least 0.9, where 1 is the maximum; inconclusive = response in the unintended direction; inactive = score below 0.9.

Chain of frog Thyroid hormone Receptor alpha (TRa), thra-a (gene 397942) (P15204 whole entry, looked up, the tested form may be a part): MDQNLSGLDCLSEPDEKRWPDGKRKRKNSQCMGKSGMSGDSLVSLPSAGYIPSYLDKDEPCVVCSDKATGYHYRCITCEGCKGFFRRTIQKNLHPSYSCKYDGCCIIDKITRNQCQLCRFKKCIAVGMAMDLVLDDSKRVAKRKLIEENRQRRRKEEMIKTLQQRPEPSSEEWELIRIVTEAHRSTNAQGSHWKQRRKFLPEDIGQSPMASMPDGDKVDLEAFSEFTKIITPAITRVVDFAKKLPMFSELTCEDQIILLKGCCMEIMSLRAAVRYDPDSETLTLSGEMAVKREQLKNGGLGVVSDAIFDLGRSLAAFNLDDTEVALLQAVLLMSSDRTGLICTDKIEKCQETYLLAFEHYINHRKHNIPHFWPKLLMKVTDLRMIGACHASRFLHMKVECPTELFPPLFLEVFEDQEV
Chain of human Thyroid hormone Receptor beta (TRb), THRB (gene 7068) (P10828 whole entry, looked up): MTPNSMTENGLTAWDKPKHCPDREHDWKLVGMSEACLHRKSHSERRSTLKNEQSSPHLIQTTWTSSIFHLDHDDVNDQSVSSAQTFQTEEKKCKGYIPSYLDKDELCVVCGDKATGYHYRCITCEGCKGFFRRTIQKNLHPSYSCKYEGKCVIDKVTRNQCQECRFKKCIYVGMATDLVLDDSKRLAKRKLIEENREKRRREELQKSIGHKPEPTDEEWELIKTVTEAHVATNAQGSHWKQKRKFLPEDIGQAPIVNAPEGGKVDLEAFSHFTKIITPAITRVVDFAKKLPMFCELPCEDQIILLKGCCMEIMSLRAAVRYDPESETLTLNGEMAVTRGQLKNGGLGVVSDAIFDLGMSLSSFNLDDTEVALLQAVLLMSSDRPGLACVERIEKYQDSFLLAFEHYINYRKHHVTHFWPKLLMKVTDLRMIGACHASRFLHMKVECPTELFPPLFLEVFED

As to `CC(C)(C)N(NC(=O)c1ccc(Cl)cc1)C(=O)c1ccccc1`, in test [1], the outcome was inactive.

Take `CCOC(=O)c1ccccc1C(=O)OCC`: the call in test [2], in test [3], in [4], in [5], in test [6] and in [7] was inactive.

Take `CCOc1ccc(C(C)(C)COCc2cccc(Oc3ccccc3)c2)cc1`: the figures for the concentration at half-maximal activity (AC50) in [2] and in test [4] were 13.1 µM (active) and 13.2 µM (active), respectively. The compound was classed as inactive in [3], in test [5], in test [6] and in [7].

Turning to `CCCCc1ccc(O)cc1`, in test [8], the concentration at half-maximal activity (AC50) – broadly, the concentration giving half of the maximal activity seen – was 31 µM (active) and the outcome was inactive. For the same compound, the result in test [1] was inactive.

Turning to `O=c1ssc(Cl)c1Cl`, the AC50 in [1] is 80.9 µM (active).

As for `c1ccc2c(c1)sc1ccccc12`, the outcome in [1] was inactive.

With `CO/N=C(/C(=O)OC)c1ccccc1COc1ccccc1C`, the result in [1] was inactive.

As for `O=S1(=O)OCC2C(CO1)C1(Cl)C(Cl)=C(Cl)C2(Cl)C1(Cl)Cl` (configuration not stated), in [1], the result was inactive.

As to `c1ccc2c(c1)Nc1ccccc1S2`, the compound was classed as inactive in test [9] and in test [8].

As to `CCCCC(CC)COP(=O)(Oc1ccccc1)Oc1ccccc1` (configuration not stated), the result in test [1] was inactive.

As to `CCC(C)(C)c1ccc(O)cc1`, the outcome in test [9], in test [8] and in [1] was inactive.

Turning to `CCOP(=S)(Oc1ccc([N+](=O)[O-])cc1)c1ccccc1` (configuration not stated), in [1], the result was inactive.

As for `CC(C)(C)c1ccc(O)cc1`, in test [9], the result was inactive.

For `O=[N+]([O-])c1ccc(Cl)c(Cl)c1`, the outcome in [1] was inactive.

Regarding `ClC1=C(Cl)C2(Cl)C3C(Cl)C(Cl)CC3C1(Cl)C2(Cl)Cl` (configuration not stated), the AC50 in test [1] is 9.92 µM (active).

Turning to `O=NN1CCCC1`, the outcome in [1] was inactive.

For `CCOC(=O)c1ccccc1N`, the compound was called inactive in [2], in test [3], in [5], in test [6] and in test [7]. Also, in test [4], the AC50 was 41.3 µM (active).

Turning to `CCOP(=S)(OCC)SCS(=O)(=O)CC`, the AC50 in test [2] is 39.2 µM (active); in test [3] it was 43 µM (active); in test [10] it was 37.9 µM (active); in test [5] it was 45 µM (active); in test [7], 33.5 µM (active). For the same compound, the call in test [4] and in test [6] was inactive.

In the case of `CCOP(=S)(OCC)SCSCC`, the outcome in test [1] was inactive.

With `O=S(=O)(c1ccc(O)cc1)c1ccc(O)cc1`, the AC50 in test [9] was 100 µM (active). Further, in [8], the result was inactive.
